Test results from PubChem BioAssay (NCI).
The panel holds about 79,000 compounds, 15% with a hit somewhere; the sample as a whole holds those more often. Active and inactive are the calls of the source. No stated cut-off is given here; in the data, active means growth inhibition above about 70%; inactive means the rest.

Key:
[1] = NCI Yeast Anticancer Drug Screen. Data for the mlh1 strain (AID 171);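 further: 0% = growth of vehicle-treated control cultures of the same strain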; conditions: S. cerevisiae mlh1 strain growth inhibition, stronger effect = higher value
Procedure, shortened: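 Growth of the mutant yeast strain after compound exposure, expressed as inhibition relative to vehicle-only controls.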

[2] = NCI Yeast Anticancer Drug Screen. Data for the sgs1 strain (AID 173);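 further: 0% = growth of vehicle-only control cultures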; conditions: S. cerevisiae sgs1 mutant, stronger effect = higher value
Procedure, shortened: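 Growth of a yeast strain bearing a defined genetic alteration is measured after compound treatment. Inhibition is expressed relative to vehicle-only controls.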

[3] = NCI Yeast Anticancer Drug Screen. Data for the mlh1 rad18 strain (AID 175); conditions: S. cerevisiae mlh1 rad18 strain growth inhibition, stronger effect = higher value
Procedure, shortened: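 Read-out is yeast growth inhibition, calculated against vehicle-only controls. The compound was applied to a strain engineered with DNA damage repair alterations.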

[4] = NCI Yeast Anticancer Drug Screen. Data for the rad18 strain (AID 177); conditions: S. cerevisiae rad18 mutant growth inhibition, stronger effect = higher value
Procedure, shortened: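 Growth of the mutant yeast strain after compound exposure, normalised to vehicle-only cultures.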

[5] = NCI Yeast Anticancer Drug Screen. Data for the rad52 strain (AID 147);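 further: 0% = growth of vehicle-treated control cultures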; conditions: S. cerevisiae rad52 mutant growth inhibition, stronger effect = higher value
Procedure, shortened: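 Compounds are applied to a genetically defined yeast strain lacking normal DNA damage repair, and inhibition of growth is expressed relative to cultures given vehicle only.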

[6] = NCI Yeast Anticancer Drug Screen. Data for the wt1 strain (AID 149);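 further: 0% = growth of vehicle-treated wt1 cultures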; conditions: S. cerevisiae wt1 strain (SPY 50644) growth inhibition, stronger effect = higher value
Procedure, shortened: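 Compounds are added to wt1 yeast cultures. Growth is then measured. Inhibition is expressed relative to vehicle-treated controls.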

[7] = NCI Yeast Anticancer Drug Screen. Data for the rad50EPP+ strain (AID 151);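 further: 0% = growth of vehicle-treated control cultures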; conditions: S. cerevisiae rad50 mutant strain, stronger effect = higher value
Procedure, shortened: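 Compounds were applied to the rad50EPP+ yeast strain, which bears a defined DNA repair alteration, and growth inhibition was determined relative to vehicle-treated cultures.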

[8] = NCI Yeast Anticancer Drug Screen. Data for the rad50 strain (AID 155);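 further: 0% = growth of vehicle-only cultures of the same strain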; conditions: S. cerevisiae rad50 strain growth inhibition, stronger effect = higher value
Procedure, shortened: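 Inhibition values express reduced yeast growth in compound-treated cultures relative to vehicle-treated controls.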

[9] = NCI Yeast Anticancer Drug Screen. Data for the mec2-1 strain (AID 157); conditions: S. cerevisiae mec2-1 strain, stronger effect = higher value
Procedure, shortened: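 Strain: mec2-1 (DNA repair/cell cycle alteration). Compound exposure, then growth measured; inhibition expressed relative to vehicle.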

[10] = NCI Yeast Anticancer Drug Screen. Data for the rad14 strain (AID 159);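 further: 0% = growth of vehicle-treated control cultures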; conditions: S. cerevisiae rad14 strain growth inhibition, stronger effect = higher value
Procedure, shortened: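 A mutant yeast strain defective in DNA damage repair is treated with compound; inhibition of its growth is scored against untreated, vehicle-exposed cultures.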

[11] = NCI Yeast Anticancer Drug Screen. Data for the sgs1 mgt1 strain (AID 161);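 further: 0% = growth of cultures given vehicle only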; conditions: S. cerevisiae sgs1 mgt1 strain, stronger effect = higher value
Procedure, shortened: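 Mutant yeast exposed to compound; growth scored against vehicle-only wells.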

[12] = NCI Yeast Anticancer Drug Screen. Data for the CLN2oe strain (AID 163);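 further: 0% = growth of vehicle-only control cultures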; conditions: S. cerevisiae CLN2oe strain, stronger effect = higher value
Procedure, shortened: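 Growth of a genetically modified yeast strain is measured after compound exposure and compared with cultures given vehicle alone.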

[13] = NCI Yeast Anticancer Drug Screen. Data for the cln2 rad14 strain (AID 165);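 further: 0% = growth equal to vehicle treated cultures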; conditions: S. cerevisiae cln2 rad14 strain, stronger effect = higher value
Procedure, shortened: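 Compounds are applied to the cln2 rad14 yeast strain, and growth is then compared with that of vehicle-treated cultures to give inhibition.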

[14] = NCI Yeast Anticancer Drug Screen. Data for the bub3 strain (AID 167); conditions: S. cerevisiae bub3 mutant strain, stronger effect = higher value
Procedure, shortened: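 Steps: expose the mutant yeast strain to compound; grow alongside vehicle-treated cultures; measure growth; express inhibition against the vehicle cultures.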

[15] = NCI Yeast Anticancer Drug Screen. Data for the wt2 strain (AID 169);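 further: 0% = growth of vehicle-treated yeast cultures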; conditions: S. cerevisiae wt2 strain growth inhibition, stronger effect = higher value
Procedure, shortened: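 This strain belongs to a panel of yeast strains with defined genetic alterations in DNA damage repair or cell cycle control. Compounds are applied, and growth inhibition is measured against vehicle-treated cultures.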

[16] = at 5.0 µM (retest, dose inferred, filed as 0.5)
[17] = at 50.0 µM (retest, dose inferred, filed as 5.0)

Measured: growth inhibition

CCC(NC(C)c1ccccc1)C(=O)c1ccc(OCc2ccccc2)c(OCc2ccccc2)c1 (centres undefined)
inactive: [1]; at 1.2 µM 5% | [1]; at 3.7 µM -6% | [1]; at 11.0 µM 3% | [1]; at 33.0 µM 0% | [1]; at 100.0 µM -3% | [2]; at 1.2 µM 8% | [2]; at 3.7 µM 18% | [2]; at 11.0 µM 11% | [2]; at 33.0 µM 42% | [2]; at 100.0 µM 19% | [3]; [16] 14% | [3]; at 50.0 µM -4.9% | [4]; at 1.2 µM -13% | [4]; at 3.7 µM -4% | [4]; at 11.0 µM -26% | [4]; at 33.0 µM -27% | [4]; at 100.0 µM -30%
active: [3]; [17] 96%

O=c1ccc(N=Nc2ccccc2)ccc1O
active: [5]; at 11.0 µM 95% | [5]; at 33.0 µM 99% | [5]; at 100.0 µM 98% | [6]; at 11.0 µM 97% | [6]; at 33.0 µM 99% | [6]; at 100.0 µM 97% | [7]; at 11.0 µM 88% | [7]; at 33.0 µM 98% | [7]; at 100.0 µM 97% | [8]; at 3.7 µM 87% | [8]; at 11.0 µM 97% | [8]; at 33.0 µM 99% | [8]; [17] 99% | [8]; at 50.0 µM 98.7% | [8]; at 100.0 µM 98% | [9]; at 11.0 µM 93% | [9]; at 33.0 µM 99% | [9]; [17] 99% | [9]; at 50.0 µM 98.7% | [9]; at 100.0 µM 98% | [10]; at 3.7 µM 91% | [10]; at 11.0 µM 98% | [10]; at 33.0 µM 99% | [10]; at 100.0 µM 99% | [11]; [17] 99% | [11]; at 50.0 µM 98.7% | [12]; at 11.0 µM 93% | [12]; at 33.0 µM 98% | [12]; at 100.0 µM 97% | [13]; [17] 98% | [13]; at 50.0 µM 98.1% | [14]; at 3.7 µM 77% | [14]; at 11.0 µM 97% | [14]; at 33.0 µM 99% | [14]; [17] 99% | [14]; at 50.0 µM 97.8% | [14]; at 100.0 µM 99% | [15]; at 3.7 µM 87% | [15]; at 11.0 µM 99% | [15]; at 33.0 µM 99% | [15]; at 100.0 µM 98% | [1]; at 3.7 µM 90% | [1]; at 11.0 µM 98% | [1]; at 33.0 µM 99% | [1]; at 100.0 µM 99% | [2]; at 11.0 µM 97% | [2]; at 33.0 µM 99% | [2]; at 100.0 µM 98% | [3]; [17] 99% | [3]; at 50.0 µM 98.8% | [4]; at 11.0 µM 97% | [4]; at 33.0 µM 99% | [4]; at 100.0 µM 98%
inactive: [5]; at 1.2 µM 0% | [5]; at 3.7 µM 42% | [6]; at 1.2 µM 16% | [6]; at 3.7 µM 56% | [7]; at 1.2 µM -8% | [7]; at 3.7 µM 11% | [8]; at 1.2 µM 18% | [8]; [16] 34% | [9]; at 1.2 µM -1% | [9]; at 3.7 µM 37% | [9]; [16] 28% | [10]; at 1.2 µM 1% | [11]; [16] 44% | [12]; at 1.2 µM -6% | [12]; at 3.7 µM 33% | [13]; [16] -3% | [14]; at 1.2 µM 10% | [14]; [16] 22% | [15]; at 1.2 µM 31% | [1]; at 1.2 µM 10% | [2]; at 1.2 µM 4% | [2]; at 3.7 µM 62% | [3]; [16] 59% | [4]; at 1.2 µM 9% | [4]; at 3.7 µM 64%

Cc1ccc(S(=O)(=O)Nc2ccc3c(c2)C(O)c2ccccc2-3)cc1 (centres undefined)
active: [5]; at 33.0 µM 71% | [8]; at 50.0 µM 74.5% | [11]; at 50.0 µM 89.5% | [13]; at 50.0 µM 79.4% | [14]; at 50.0 µM 83.3% | [15]; at 33.0 µM 75% | [1]; at 33.0 µM 80% | [2]; at 33.0 µM 86% | [3]; at 50.0 µM 91% | [4]; at 33.0 µM 73%
inactive: [5]; at 1.2 µM -2% | [5]; at 3.7 µM -1% | [5]; at 11.0 µM 9% | [5]; at 100.0 µM 59% | [6]; at 1.2 µM -3% | [6]; at 3.7 µM -7% | [6]; at 11.0 µM -7% | [6]; at 33.0 µM 22% | [6]; at 100.0 µM 27% | [7]; at 1.2 µM 4% | [7]; at 3.7 µM 10% | [7]; at 11.0 µM 31% | [7]; at 33.0 µM 38% | [7]; at 100.0 µM 22% | [8]; at 1.2 µM -2% | [8]; at 3.7 µM -3% | [8]; [16] -4% | [8]; at 11.0 µM 6% | [8]; at 33.0 µM 48% | [8]; [17] 10% | [8]; at 100.0 µM 42% | [9]; at 1.2 µM -5% | [9]; at 3.7 µM -3% | [9]; [16] -9% | [9]; at 11.0 µM -5% | [9]; at 33.0 µM 21% | [9]; [17] 7% | [9]; at 50.0 µM 23.1% | [9]; at 100.0 µM 33% | [10]; at 1.2 µM -2% | [10]; at 3.7 µM -3% | [10]; at 11.0 µM 4% | [10]; at 33.0 µM 38% | [10]; at 100.0 µM 23% | [11]; [16] 0% | [11]; [17] 5% | [12]; at 1.2 µM -7% | [12]; at 3.7 µM -10% | [12]; at 11.0 µM -9% | [12]; at 33.0 µM 30% | [12]; at 100.0 µM 30% | [13]; [16] -19% | [13]; [17] 23% | [14]; at 1.2 µM 0% | [14]; at 3.7 µM 0% | [14]; [16] -3% | [14]; at 11.0 µM 2% | [14]; at 33.0 µM 20% | [14]; [17] 12% | [14]; at 100.0 µM 23% | [15]; at 1.2 µM -6% | [15]; at 3.7 µM -7% | [15]; at 11.0 µM -2% | [15]; at 100.0 µM 43% | [1]; at 1.2 µM -8% | [1]; at 3.7 µM -6% | [1]; at 11.0 µM 2% | [1]; at 100.0 µM 33% | [2]; at 1.2 µM -1% | [2]; at 3.7 µM -1% | [2]; at 11.0 µM 26% | [2]; at 100.0 µM 57% | [3]; [16] -6% | [3]; [17] 40% | [4]; at 1.2 µM -3% | [4]; at 3.7 µM -4% | [4]; at 11.0 µM -4% | [4]; at 100.0 µM 51%
